From the antibiotic and cytotoxicity screens of Wong et al. (2023)
The whole screen tested about 39,000 compounds, of which about 3,300 (8.5%) were called active. What follows is part of a selection rich in actives, with near analogues and random picks from the rest.

Each molecule was assayed on HepG2 (assay: cytotoxicity call (relative viability < 0.9)). Conditions: 10 µM.

Row | Compound | cytotoxicity call
1 | CO[C@@H]1C[C@@H](C[C@H]2CC[C@H](C)[C@H]([C@@H](C)C(=O)O)O2)O[C@]2(O[C@](C)([C@H]3CC[C@@](C)([C@H]4O[C@@H]([C@H]5O[C@@](O)(CO)[C@H](C)C[C@@H]5C)C[C@@H]4C)O3)C[C@H]2C)[C@@H]1C | active
2 | CCN1C[C@]2(OC(=O)c3ccccc3NC(C)=O)CC[C@@H](OC)[C@@]34[C@H]5C[C@@H]6[C@@H](OC)C[C@](O)([C@@H](C[C@@H]23)[C@@H]14)[C@]5(O)[C@H]6OC | inactive
3 | CCC(C(N)=O)N1CCCC1=O (stereo not drawn) | inactive
4 | CC(=O)OC1C(=O)C2(C)C(O)CC3OCC3(OC(C)=O)C2C(OC(=O)c2ccccc2)C2(O)CC(O)C(C)=C1C2(C)C (stereo not drawn) | active
5 | C[C@@H]1CN([C@@H](C)CO)C(=O)CCCn2cc(nn2)CO[C@H]1CN(C)C(=O)Oc1ccc2ccccc2c1 | inactive
6 | COc1ccc(OC(=O)N(C)C[C@H]2OCc3ccccc3-c3c(n(C)c4ccccc34)C(=O)N([C@@H](C)CO)C[C@@H]2C)cc1 | inactive
7 | CCCCS(=O)(=O)N1C[C@H]2CNC[C@@H]2C1 | inactive
8 | O[C@H]1[C@H](O)[C@@H](O)CO[C@H]1NCCc1ccccc1 | inactive
9 | C[C@H]1O[C@H](n2cnc3c(N)ncnc32)C[C@H]1O | inactive
10 | O=C([C@H]1CCCO1)N1CCCN2CCC[C@H]2C1 | inactive
11 | COC(=O)NC(=S)Nc1ccccc1NC(=S)NC(=O)OC | active
12 | C=CCN1CCC23c4c5ccc(O)c4OC2C(=O)CCC3(O)C1C5.Cl (stereo not drawn) | inactive
13 | C[C@@H](N)Cc1ccco1 | inactive
14 | CC1=NCCc2c1[nH]c1cc(O)ccc21.Cl.O.O | active
15 | CN1CC2(CNC2)OCCS1(=O)=O | inactive
16 | CCS(=O)(=O)N1C[C@@H]2CCN[C@@H]2C1 | inactive
17 | CC1=C[C@H]2[C@]3(O)[C@H](C=C(CO)C[C@]2(O)C1=O)[C@H]1C(C)(C)[C@@]1(O)[C@H](O)[C@@H]3C | inactive
18 | CC(C)c1cc2c(c(O)c1O)C1(C(=O)O)CCCC(C)(C)C1CC2 (stereo not drawn) | inactive
19 | O=C(O)Cc1cnc[nH]1 | inactive
20 | C[C@@H]1O[C@@H](O[C@H]2CC[C@]3(C=O)[C@H]4CC[C@]5(C)[C@@H](C6=CC(=O)OC6)CC[C@]5(O)[C@@H]4CC[C@]3(O)C2)[C@H](O)[C@H](O)[C@H]1O | active

Row | Compound | cytotoxicity call
21 | CC(=O)O[C@H]1C[C@H](O[C@H]2[C@@H](O)C[C@H](O[C@H]3[C@@H](O)C[C@H](O[C@H]4CC[C@@]5(C)[C@@H](CC[C@H]6[C@@H]5C[C@@H](O)[C@]5(C)[C@@H](C7=CC(=O)OC7)CC[C@]65O)C4)O[C@@H]3C)O[C@@H]2C)O[C@H](C)[C@H]1O[C@@H]1O[C@H](CO)[C@@H](O)[C@H](O)[C@H]1O | active
22 | COC(C)(C)CCCC(C)CC=CC(C)=CC(=O)OC(C)C (stereo not drawn) | inactive
23 | CCN1C(=O)/C(=C/c2ccc[nH]2)C(=O)NC1=S | inactive
24 | C=CCC1(O)CCC2C3CCC4=CC(=O)CCC4=C3C=CC21C (stereo not drawn) | inactive
25 | COC(=O)C[C@@H]1CC[C@H]2NC[C@H](O)COC[C@@H]2O1 | inactive
26 | CN1C(=O)[C@]23CC4=CC=C[C@H](O)[C@H]4N2C(=O)[C@@]1(CO)SS3 | active
27 | CN1CC(CNC(=O)OCc2ccccc2)CC2c3cccc4c3c(cn4C)CC21 (stereo not drawn) | active
28 | C[C@H](CO)N1C[C@H](C)[C@@H](CN(C)C(=O)Oc2ccc3ccccc3c2)OCc2cn(nn2)CCCC1=O | inactive
29 | Cn1ncnc2c(=O)n(C)c(=O)nc1-2 | active
30 | C[C@H]1CN([C@@H](C)CO)C(=O)c2c(c3ccccc3n2C)-c2ccccc2CO[C@H]1CN(C)C(=O)Oc1ccccc1 | inactive
31 | CC(=O)[O][PbH2][O]C(C)=O | inactive
32 | [O-][n+]1ccccc1[S][Zn][S]c1cccc[n+]1[O-] | active
33 | Nc1ncnc2c1ncn2CCOCP(=O)(O)O | inactive
34 | CNc1ccc2oc(C[C@H]3O[C@@]4(CC[C@H]3C)O[C@H]([C@H](C)C(=O)c3ccc[nH]3)[C@H](C)C[C@H]4C)nc2c1C(=O)O | active
35 | NCCNC[C@@H](N)CCCNC(N)=N[N+](=O)[O-].O=CC(F)(F)F | inactive
36 | CC=C(C)C(=O)OC1CCC2(C)C3CCC4C5(O)CC(O)C6(O)C(CN7CC(C)CCC7C6(C)O)C5(O)CC42OC13O.Cl (stereo not drawn) | inactive
37 | CC(C)[C@H](N)C(=O)N1CCC[C@H]1B(O)O | inactive
38 | CN1CCN(Cc2ccc[nH]2)CC1 | inactive
39 | COC(=O)[C@]1(Cc2ccccc2N=[N+]=[N-])N=C(c2ccc(OCCCO)cc2)O[C@@H]1c1ccccc1CN=[N+]=[N-] | inactive
40 | CC(C)NC(=O)[C@H]1CCS(=O)(=O)[C@H]2CNC[C@@H]12 | inactive

Row | Compound | cytotoxicity call
41 | Oc1ccc(N2CCNCC2)cc1 | inactive
42 | NCCc1nnc2n1CCCCC2 | inactive
43 | O=C(NC(=O)c1c(F)cccc1F)Nc1cc(Cl)c(OC(F)(F)[C@@H](F)C(F)(F)F)cc1Cl | inactive
44 | NC1(c2ccc(F)cc2)CCC1 | inactive
45 | CC(C)C[C@@H]1NC[C@@H]2CCCN2C1=O | inactive
46 | NCC(=O)c1ccccc1 | inactive
47 | O[C@H]1[C@H](O)[C@@H](O)CN2CC[C@H](O)[C@H]12 | inactive
48 | CC(=O)Nc1cc([As](=O)(O)O)ccc1O | inactive
49 | COC(=O)[C@]1(Cc2ccccc2N=[N+]=[N-])N=C(c2ccc(OCCCO)cc2)O[C@@H]1c1ccccc1N=[N+]=[N-] | active
50 | CC(C)C[C@H]1C(=O)N2CCC[C@H]2[C@]2(O)O[C@](NC(=O)[C@@H]3C=C4c5cccc6[nH]c(Br)c(c56)C[C@H]4N(C)C3)(C(C)C)C(=O)N12 | inactive
51 | C[C@@]1(C(=O)O)[C@H]2CC[C@@H](O2)[C@@]1(C)C(=O)O | active
52 | CCC1(O)CC(O)c2c(cc3c(c2O)C(=O)c2c(O)ccc(O)c2C3=O)C1C(=O)OC (stereo not drawn) | inactive
53 | NC[C@@H]1CCCN2CCCC[C@H]12 | inactive
54 | N[C@@]1(C(=O)O)CC[C@@H](C(=O)O)C1.N[C@]1(C(=O)O)CC[C@H](C(=O)O)C1 | inactive
55 | O=C1NCC2(CNC2)O1 | inactive
56 | c1cc2c(c(N3CCNCC3)c1)OCCO2 | inactive
57 | C#CC1(O)C=CC2C3CCC4=CC(=O)CCC4C3CCC21CC (stereo not drawn) | inactive
58 | N[C@@H](C(=O)O)c1nn[nH]n1 | inactive
